Assay outcomes deposited in PubChem by The Scripps Research Institute Molecular Screening Center.
M1 ag = human M1 muscarinic receptor agonists, primary screen, Fluo-8 calcium fluorescence, CHO-K1 cells, HTS. CHO-K1 hM1, agonist mode; 0% DMSO, 100% acetylcholine EC100. activation, % at 3 µM. hit rate 0.33% among 360,000;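 active = activation above the run's mean compound activation plus 3 SD, cut at about 16% in these data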;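 note: peak over basal fluorescence ratio within a 140 s kinetic read after compound addition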
Target sequence (P11229 whole entry, looked up): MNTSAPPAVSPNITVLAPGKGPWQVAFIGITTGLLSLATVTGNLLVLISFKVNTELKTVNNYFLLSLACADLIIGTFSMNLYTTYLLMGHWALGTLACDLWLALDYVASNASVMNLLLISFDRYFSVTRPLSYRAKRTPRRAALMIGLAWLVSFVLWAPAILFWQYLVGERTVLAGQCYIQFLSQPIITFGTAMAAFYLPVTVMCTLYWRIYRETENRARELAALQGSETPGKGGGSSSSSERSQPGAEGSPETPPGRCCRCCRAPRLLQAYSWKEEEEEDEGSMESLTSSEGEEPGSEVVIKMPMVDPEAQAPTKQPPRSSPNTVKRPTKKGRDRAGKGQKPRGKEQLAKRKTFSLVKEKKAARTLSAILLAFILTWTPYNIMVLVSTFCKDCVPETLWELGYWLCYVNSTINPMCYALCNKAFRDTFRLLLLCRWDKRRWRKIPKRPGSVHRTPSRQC
CHRM4 agonist = human M4 muscarinic receptor agonists, primary screen, CHO-K1 cells, Fluo-8 calcium fluorescence; hit rate 0.14% among 360,000; CHO-K1 hM4/Gqi5; vehicle 0%, full acetylcholine response 100%; activation, % at 3 µM; Muscarinic acetylcholine receptor M4 (Homo sapiens), P08173;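 active = activation above the run mean over all test wells plus 3 SD, cut at about 32% in these data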;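 note: peak over basal fluorescence ratio per well then scaled between controls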
M1 antag = human M1 muscarinic receptor antagonists, primary screen, CHO-K1 cells, Fluo-8 calcium fluorescence, 1536-well | hit rate 1.3% among 360,000 | inhibition, % at 3 µM | AID 588852, 2011 | CHO-K1 hM1, ACh EC80 antagonist | Muscarinic acetylcholine receptor M1 (Homo sapiens), P11229;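 active = percent inhibition above its own plate's cutoff, namely the mean of that plate's compound wells plus 3 SD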;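 note: peak over basal fluorescence ratio during 140 s after agonist addition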
M4 PAM = human M4 muscarinic receptor positive allosteric modulators, primary screen, CHO-K1 cells, Fluo-8 calcium fluorescence. Muscarinic acetylcholine receptor M4 (Homo sapiens), P08173. CHO-K1 hM4/Gqi5, ACh EC20; 0% = ACh EC20, 100% = maximal ACh. activation, % at 3 µM. hit rate 0.4% among 360,000. AID 624126, 2012;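 active = activation above its plate's cutoff, the mean activation of sample wells plus 3 SD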
CHRM1 PAM = human M1 muscarinic receptor positive allosteric modulators, primary screen, CHO-K1 cells, Fluo-8 calcium fluorescence, 1536-well | Muscarinic acetylcholine receptor M1 (Homo sapiens), P11229 | CHO-K1 hM1, ACh EC20; 0% = ACh EC20, 100% = maximal ACh | activation, % at 3 µM | hit rate 0.088% among 360,000; in the data active = activation above about 19%, passing the limit was not always enough
M4 antag = human M4 muscarinic receptor antagonists, primary screen, CHO cells, Fluo-8 calcium fluorescence; AID 624125, 2012; hit rate 0.73% among 360,000; CHO-hM4 cells, ACh EC80; Muscarinic acetylcholine receptor M4 (Homo sapiens), P08173; inhibition, % at 3 µM;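 active = inhibition above its plate's cutoff, the mean inhibition of sample wells plus 3 SD, cut at about 27% in these data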
Large screens that a line does not name were inactive. An excerpt weighted towards active compounds, which were near 2.2% of everything screened.

Cc1ccccc1-c1nc2cc(Cl)ccc2o1	none
COc1ccccc1CNC(=O)CCC(=O)N1CCOc2ccc(Cl)cc21	none
CCC(=O)N1CCc2cc(Br)cc(S(=O)(=O)CC(=O)OC)c21	none
Cc1ccc(S(=O)(=O)CC(=O)N2CCN(c3cccc(C(F)(F)F)c3)CC2)cc1	none
CCOC(=O)N1CCN(C(=O)c2cc(OC)cc(OC)c2)CC1	none
O=C(NC(=O)N1CCN(C(c2ccccc2)c2ccccc2)CC1)c1ccccc1	M1 antag 66, M4 antag 30
CC(C)Cn1c(N)c(C(=O)COC(=O)Cc2cccc(C(F)(F)F)c2)c(=O)n(C)c1=O	M1 antag 38
Cc1nc(-c2cc(-c3nc(-c4ccc(C(C)(C)C)cc4)no3)no2)cs1	M4 antag 28
CC(C)(C)OC(=O)CNC(=O)c1[nH]cnc1C(=O)NCCCCCNC(=O)OC(C)(C)C	CHRM4 agonist 34.5
CCOC(=O)c1[nH]c(CN2CCN(c3ccc(OC)cc3)CC2)c(C(=O)OCC)c1C	M1 ag 16
Oc1ccccc1N=Cc1c(O)ccc2ccccc12	M1 ag 22.3
Cc1ccnc2nc(C(=O)OCCOc3cccc(Br)c3)nn12	CHRM1 PAM 23
O=C(COC(=O)C1(c2ccccc2)CC1)NNC(=O)c1ccccc1F	none
NC(=O)C(c1ccccc1)C1CCCC1 (stereo not given)	none
O=C(NC1CCN(Cc2ccccc2)C1)c1cc(COc2ccc(F)cc2F)on1 (stereo not given)	none
O=C(COC(=O)c1ccc(F)c(S(=O)(=O)N2CCOCC2)c1)NCCc1ccc(F)cc1	none
O=C(N=C1SC2CS(=O)(=O)CC2N1CCc1ccccc1)C1CC1 (stereo not given)	none
COc1ccc(N2CC(O)(c3ccc(C)cc3)[N+]3=C2CCCC3)cc1 (stereo not given)	none
COc1ccccc1CNc1ncc(-c2ccccc2)n1C	none
COc1ccc(N(CC(=O)Nc2cccc3ccccc23)S(C)(=O)=O)cc1	none
Cc1cc(C)c(OCC(=O)Nc2ccccc2N2CCOCC2)c(C)c1	M1 ag 18, M4 antag 35
COc1ccc(N2CCN(c3ccc(NC(=O)c4ccc5c(c4)OCO5)cc3C#N)CC2)cc1	M4 PAM 29
Cc1c(O[C@@H]2O[C@H](CO)[C@@H](O)[C@H](O)[C@H]2O)ccc2c1oc(=O)c1ccccc12	none
CCCNC(=O)Cc1c(O)c2ccccc2[nH]c1=O	none
Cc1occc1C(=O)NC(C)CCc1ccccc1 (stereo not given)	none
O=C(COC(=O)c1ccccc1C(=O)OCC(=O)NCCc1c[nH]c2ccccc12)NCCc1c[nH]c2ccccc12	M1 antag 34.1, M4 antag 43.0
C=CCOC(=O)C1=C[C@@H](c2ccc(Br)cc2)C[C@@H](OCCCCO)O1	none
Nc1nonc1-n1nnc(C(=O)N/N=C/c2ccc(F)cc2)c1-c1cccs1	M1 ag 19
COCCNC(=O)c1cc(S(=O)(=O)N2CCC3(CC2)OCCO3)ccc1F	none
CCCOc1ccc(N2C(=O)CC(NCCNc3ccc(S(=O)(=O)CC)cc3)C2=O)cc1 (stereo not given)	none
Cc1c(NC(=S)NC(=O)CC(C)C)c(=O)n(-c2ccccc2)n1C	M4 antag 79
CC(C)c1ccc(N(CC(=O)Nc2ccc(S(=O)(=O)N3CCOCC3)cc2)S(C)(=O)=O)cc1	none
C[C@@H]1CN([C@H](C)CO)C(=O)CCCn2nncc2CO[C@@H]1CN(C)S(=O)(=O)c1ccccc1C#N	CHRM1 PAM 27
CCCCOc1ccc(C(=O)NCCN2CCC(n3c(=O)[nH]c4ccccc43)CC2)cc1	M4 antag 59 (no result: M1 ag, M1 antag, CHRM1 PAM)
O=C(NCCCN1CCC(Cc2ccccc2)CC1)c1ccc(CS(=O)c2ccccc2Cl)o1 (stereo not given)	M1 antag 50, M4 antag 28
Cc1nnc(SCC(=O)N2N=C(c3ccc(Cl)cc3)CC2c2ccco2)[nH]c1=O (stereo not given)	M4 PAM 23
COc1ccc(C)cc1S(=O)(=O)N1CCN(C/C=C/c2ccccc2)CC1	none
Clc1ccc(Sc2ccc(/C=N/n3cnnc3)o2)cc1	M4 PAM 24
FC(F)Oc1ccc(NC(=S)NC2CCSc3ccccc32)cc1 (stereo not given)	M1 antag 86.9, M4 antag 59.8
O=C(CN1CCCCCC1)NN(Cc1ccccc1)c1ccccc1	M1 antag 56, M4 antag 29
O=C(Nc1cc(S(=O)(=O)N2CCOCC2)ccc1O)c1ccc2c(c1)S(=O)(=O)c1ccccc1C2=O	none
Brc1ccc(OCCCCN2CCCCC2)cc1	none
C[C@@]12C(=O)Nc3cc(Cl)ccc3C(=O)N1[C@H]1c3ccccc3OC[C@@H]1[C@@H]2c1ccccc1	M1 antag 33, M4 antag 33
CC1(C(=O)NNC(=O)c2cccc([N+](=O)[O-])c2)CC1Br (stereo not given)	M4 PAM 15.8
CN(C)S(=O)(=O)c1ccc(C(=O)Oc2cc(=O)[nH]c3ccccc23)cc1	none
Cc1ccccc1NC(=S)N(C)CCc1ccccn1	none
Cc1sc2ncnc(NCC(c3ccco3)N3CCCC3)c2c1C (stereo not given)	M1 antag 91, M4 antag 40
Cn1c2ccccc2c(=O)c2c(=O)n(C3CCCCC3)c(-c3ccco3)nc21	M1 ag 18.8
CN1CCN(CCNC(=O)c2ccc3nc(-c4ccc(F)cc4)c(-c4ccc(F)cc4)nc3c2)CC1	M1 antag 45.4
CC(=O)N/C(=C\c1ccccc1Cl)C(=O)O	none
COc1ccc(C(=O)NNC(=S)NC(=O)c2ccc(OC)cc2)cc1	M1 ag 23, CHRM4 agonist 54
CCOc1ccc(S(=O)(=O)N2CCC(C(=O)NCc3cccnc3)CC2)cc1C	none
NS(=O)(=O)c1ccc(NC(=O)C2Cc3ccccc3C(=O)O2)cc1 (stereo not given)	M4 PAM 26
C=CCC(NC(=O)c1ccc(C#N)cc1)C(=O)NCCC (stereo not given)	none
CCN=C1SC(CC(=O)Nc2ccc(C(F)(F)F)cc2)C(=O)N1CC (stereo not given)	M1 antag 33
CN(C)CCOC(C1CCCCC1)C1CCCCC1	M1 antag 48.9
CCOC(=O)c1ccc(NC(=O)N2CCc3ccccc3C2)cc1	none
Cc1ccc(NC(=O)Cc2nn(C)c(=O)c3ccccc23)cc1F	M4 antag 32.8
